From PubChem BioAssay (EPA / NIEHS)
Activity calls are given as the source filed them. How the source made its calls: active means hit-call score of the fitted dose curve at least 0.9, where 1 is the maximum; inactive means score below 0.9.

How the values were obtained:
Conditions in all cases: mRNA level, 48 h; actives raise or lower the signal
[1] = read-out: growth arrest and DNA damage 45 (GADD45A), GADD45A (gene 1647); assay: LTEA_HepaRG_GADD45A: Life Technologies and Expression Analysis (LTEA) Assay for growth arrest and DNA damage 45 (GADD45A) using HepaRG (AID 2283458)
Procedure, shortened: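 Differentiated HepaRG cells exposed 48 h in serum-free induction medium to 8 concentrations, top 100 uM in half-log steps, 0.5% DMSO. GADD45A mRNA quantified by qRT-PCR, normalized to ACTB, GAPDH and POLR2A; bidirectional fit versus DMSO.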

[2] = read-out: Forkhead box O3 (FOXO3), FOXO3 (gene 2309); assay: LTEA_HepaRG_FOXO3: Life Technologies and Expression Analysis (LTEA) Assay for Forkhead box O3 (FOXO3) using HepaRG (AID 2283459)
Procedure, shortened: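 Differentiated human HepaRG cells, 48 h post-plating, exposed in duplicate for 48 h in serum-free induction medium; 8-point half-log series from 100 uM in 0.5% DMSO. FOXO3 mRNA by TaqMan qRT-PCR, normalized to ACTB/GAPDH/POLR2A; bidirectional fit versus DMSO.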

[3] = read-out: ABC Transporter (ABCB1), ABCB1 (gene 5243); assay: LTEA_HepaRG_ABCB1: Life Technologies and Expression Analysis (LTEA) Assay for ABC Transporter (ABCB1) using HepaRG (AID 2283460)
Procedure, shortened: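 HepaRG cells exposed in duplicate for 48 h in serum-free induction medium to eight half-log concentrations up to 100 uM in 0.5% DMSO. ABCB1 mRNA quantified by qRT-PCR, normalised to ACTB, GAPDH and POLR2A; fitted bidirectionally versus DMSO.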

[4] = read-out: growth arrest and DNA damage 45 (GADD45B), GADD45B (gene 4616); assay: LTEA_HepaRG_GADD45B: Life Technologies and Expression Analysis (LTEA) Assay for growth arrest and DNA damage 45 (GADD45B) using HepaRG (AID 2283461)
Procedure, shortened: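 Values are bidirectional concentration-response fits against 0.5% DMSO controls. Underlying data: qRT-PCR mRNA levels in human HepaRG liver cells treated 48 h in serum-free induction medium, eight concentrations topping at 100 uM.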

[5] = read-out: ABC Transporter (ABCC3), ABCC3 (gene 8714); assay: LTEA_HepaRG_ABCC3: Life Technologies and Expression Analysis (LTEA) Assay for ABC Transporter (ABCC3) using HepaRG (AID 2283462)
Procedure, shortened: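 Differentiated HepaRG liver cells receive test chemicals at eight concentrations (max 100 uM) for 48 h. Expression of ABCC3 is quantified by qRT-PCR against ACTB, GAPDH and POLR2A, and activity is fitted in both directions against the DMSO control.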

[6] = read-out: ABC Transporter (ABCB11), ABCB11 (gene 8647); assay: LTEA_HepaRG_ABCB11: Life Technologies and Expression Analysis (LTEA) Assay for ABC Transporter (ABCB11) using HepaRG (AID 2283463)
Procedure, shortened: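 Differentiated human HepaRG cells in serum-free induction medium, dosed in duplicate for 48 h. Eight-point half-log series from 100 uM in 0.5% DMSO; ABCB11 mRNA by qRT-PCR, normalized to ACTB, GAPDH, POLR2A, fitted bidirectionally versus DMSO.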

[7] = read-out: ABC Transporter (ABCC2), ABCC2 (gene 1244); assay: LTEA_HepaRG_ABCC2: Life Technologies and Expression Analysis (LTEA) Assay for ABC Transporter (ABCC2) using HepaRG (AID 2283464)
Procedure, shortened: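 Gene expression of ABCC2 was determined by qRT-PCR in HepaRG cells exposed 48 h to chemicals (highest 100 uM, half-log dilutions). Activity was fitted in both directions relative to 0.5% DMSO vehicle.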

[8] = read-out: Broad substrate specificity ATP-binding cassette transporter ABCG2 (Homo sapiens) (UniProt Q9UNQ0); assay: LTEA_HepaRG_ABCG2: Life Technologies and Expression Analysis (LTEA) Assay for ABC Transporter (ABCG2) using HepaRG (AID 2283465)
Procedure, shortened: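 Differentiated HepaRG cells were exposed for 48 h in serum-free induction medium to 8 half-log concentrations, top 100 uM, in 0.5% DMSO. ABCG2 mRNA was measured by qRT-PCR, normalized to ACTB, GAPDH and POLR2A, with bidirectional fitting versus DMSO.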

[9] = read-out: ATP-citrate lyase (ACLY), ACLY (gene 47); assay: LTEA_HepaRG_ACLY: Life Technologies and Expression Analysis (LTEA) Assay for ATP-citrate lyase (ACLY) using HepaRG (AID 2283466)
Procedure, shortened: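 Differentiated HepaRG cells exposed 48 h in serum-free induction medium to eight half-log concentrations up to 100 uM in 0.5% DMSO, duplicates. Transcript measured by Fluidigm TaqMan qRT-PCR, normalized to ACTB, GAPDH, POLR2A; bidirectional fit versus DMSO.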

[10] = read-out: Alkaline Phosphatase, Placental (ALPP) gene, ALPP (gene 250); assay: LTEA_HepaRG_ALPP: Life Technologies and Expression Analysis (LTEA) Assay for Alkaline Phosphatase, Placental (ALPP) gene using HepaRG (AID 2283468)
Procedure, shortened: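 Expression of ALPP was quantified by qRT-PCR against three housekeeping genes in human HepaRG cultures treated for 48 h with an eight-point concentration series up to 100 uM. Activity in either direction was fitted relative to 0.5% DMSO.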

[11] = read-out: Bcl-2 (BAD) gene, BAD (gene 572); assay: LTEA_HepaRG_BAD: Life Technologies and Expression Analysis (LTEA) Assay for Bcl-2 (BAD) gene using HepaRG (AID 2283469)
Procedure, shortened: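 Differentiated HepaRG cells were exposed in duplicate in 0.5% DMSO for 48 h to eight-point half-log concentrations up to 100 uM. BAD mRNA was measured by Fluidigm TaqMan qRT-PCR, normalized to ACTB, GAPDH and POLR2A, and fitted bidirectionally against DMSO.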

[12] = read-out: Bcl-2 (BAX) gene, BAX (gene 581); assay: LTEA_HepaRG_BAX: Life Technologies and Expression Analysis (LTEA) Assay for Bcl-2 (BAX) gene using HepaRG (AID 2283470)
Procedure, shortened: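 Differentiated HepaRG cells exposed 48 h in serum-free induction medium, eight half-log concentrations from 100 uM, in duplicate, 0.5% DMSO vehicle. BAX mRNA by TaqMan qRT-PCR, normalised to ACTB, GAPDH and POLR2A.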

[13] = read-out: adenosine kinase (ADK) gene, ADK (gene 132); assay: LTEA_HepaRG_ADK: Life Technologies and Expression Analysis (LTEA) Assay for adenosine kinase (ADK) gene using HepaRG (AID 2283471)
Procedure, shortened: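 Following 48 h exposure of HepaRG cells in 0.5% DMSO (top concentration 100 uM, duplicate wells), ADK mRNA induction or suppression was measured by qRT-PCR, normalised to ACTB/GAPDH/POLR2A, and fitted bidirectionally relative to vehicle.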

[14] = read-out: Alpha-fetoprotein (AFP) gene, AFP (gene 174); assay: LTEA_HepaRG_AFP: Life Technologies and Expression Analysis (LTEA) Assay for Alpha-fetoprotein (AFP) gene using HepaRG (AID 2283472)
Procedure, shortened: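 Differentiated human HepaRG cells exposed 48 h in serum-free induction medium, 8-point half-log series from 100 uM in 0.5% DMSO, duplicate. AFP mRNA by qRT-PCR, normalized to ACTB, GAPDH, POLR2A; bidirectional fit vs DMSO.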

[15] = read-out: BCL2L11 (gene 10018); assay: LTEA_HepaRG_BCL2L11: Life Technologies and Expression Analysis (LTEA) Assay for Bcl-2 (BCL2L11) gene using HepaRG (AID 2283473)
Procedure, shortened: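 Cells were plated, cultured 48 h, switched to serum-free induction medium, then dosed in duplicate for 48 h at eight half-log concentrations up to 100 uM. Lysates underwent RNA isolation and TaqMan qRT-PCR; gain or loss versus DMSO was fitted.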

[16] = read-out: Apolipoprotein A-V (APOA5) gene, APOA5 (gene 116519); assay: LTEA_HepaRG_APOA5: Life Technologies and Expression Analysis (LTEA) Assay for Apolipoprotein A-V (APOA5) gene using HepaRG (AID 2283474)
Procedure, shortened: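 Human liver HepaRG cells are treated 48 h with test chemicals (100 uM top, half-log dilutions, 0.5% DMSO). APOA5 mRNA induction or loss is measured by qRT-PCR relative to vehicle.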

[17] = read-out: Apoptosis regulator Bcl-2 (Homo sapiens) (UniProt P10415); assay: LTEA_HepaRG_BCL2: Life Technologies and Expression Analysis (LTEA) Assay for Bcl-2 gene using HepaRG (AID 2283475)
Procedure, shortened: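 Differentiated human HepaRG cells in serum-free induction medium exposed 48 h, in duplicate, to 8-point half-log series from 100 uM in 0.5% DMSO. BCL2 mRNA by qRT-PCR (TaqMan/Fluidigm), normalized to ACTB, GAPDH, POLR2A; bidirectional fit against DMSO.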

[18] = read-out: Bcl-2 (BID) gene, BID (gene 637); assay: LTEA_HepaRG_BID: Life Technologies and Expression Analysis (LTEA) Assay for Bcl-2 (BID) gene using HepaRG (AID 2283476)
Procedure, shortened: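 Gene expression by qRT-PCR in HepaRG cells after 48 h exposure, duplicate wells, eight half-log concentrations topping at 100 uM in 0.5% DMSO. Normalized to ACTB, GAPDH, POLR2A; bidirectional fitting relative to DMSO.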

[19] = read-out: Peroxisomal acyl-coenzyme A oxidase 1 (ACOX1) gene, ACOX1 (gene 51); assay: LTEA_HepaRG_ACOX1: Life Technologies and Expression Analysis (LTEA) Assay for Peroxisomal acyl-coenzyme A oxidase 1 (ACOX1) gene using HepaRG (AID 2283467)
Procedure, shortened: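 HepaRG cells, plated 48 h then switched to serum-free induction medium, were exposed in duplicate for 48 h to 8-point half-log concentrations up to 100 uM in 0.5% DMSO. ACOX1 mRNA was measured by qRT-PCR, normalized to ACTB/GAPDH/POLR2A, and fitted bidirectionally versus DMSO.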

Measured: AC50

Sequence of Broad substrate specificity ATP-binding cassette transporter ABCG2 (Homo sapiens) (Q9UNQ0 whole entry, looked up): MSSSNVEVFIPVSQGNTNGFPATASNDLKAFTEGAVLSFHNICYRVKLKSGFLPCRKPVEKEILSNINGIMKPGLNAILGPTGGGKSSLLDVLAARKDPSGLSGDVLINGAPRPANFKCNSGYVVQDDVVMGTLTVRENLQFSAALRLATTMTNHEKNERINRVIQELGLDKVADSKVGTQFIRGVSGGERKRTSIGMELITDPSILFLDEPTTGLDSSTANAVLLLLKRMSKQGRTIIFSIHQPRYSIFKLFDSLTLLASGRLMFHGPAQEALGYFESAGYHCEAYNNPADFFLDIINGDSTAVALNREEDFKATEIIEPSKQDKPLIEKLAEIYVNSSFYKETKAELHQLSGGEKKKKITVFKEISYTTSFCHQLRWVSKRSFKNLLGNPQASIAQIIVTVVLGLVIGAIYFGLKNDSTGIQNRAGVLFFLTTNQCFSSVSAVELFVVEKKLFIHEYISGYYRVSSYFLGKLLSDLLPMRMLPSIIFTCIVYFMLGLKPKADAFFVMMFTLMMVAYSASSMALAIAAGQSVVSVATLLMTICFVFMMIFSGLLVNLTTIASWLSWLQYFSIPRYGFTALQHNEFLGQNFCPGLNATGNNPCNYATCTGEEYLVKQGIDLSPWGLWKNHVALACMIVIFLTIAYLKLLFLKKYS
Sequence of Apoptosis regulator Bcl-2 (Homo sapiens) (P10415 whole entry, looked up): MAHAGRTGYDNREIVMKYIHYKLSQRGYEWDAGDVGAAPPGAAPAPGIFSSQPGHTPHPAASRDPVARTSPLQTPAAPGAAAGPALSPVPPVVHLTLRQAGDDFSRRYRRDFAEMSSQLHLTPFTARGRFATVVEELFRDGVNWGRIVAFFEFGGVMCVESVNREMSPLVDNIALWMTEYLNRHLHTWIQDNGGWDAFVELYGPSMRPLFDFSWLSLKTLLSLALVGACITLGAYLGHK

COc1ccc(-n2nc(C(F)F)cc2-c2ccc(S(C)=O)cc2)cc1 (stereo unspecified)
inactive: [1] | [2] | [3] | [4] | [5] | [8] | [9] | [10] | [11] | [12] | [13] | [14] | [15] | [16] | [17] | [18]
active: [6] 17.3 µM | [7] 30.9 µM

CCC(C)(C)C(=O)O[C@H]1C[C@@H](C)C=C2C=C[C@H](C)[C@H](CC[C@@H]3C[C@@H](O)CC(=O)O3)[C@H]21
active: [6] 50 µM | [9] 13.5 µM
inactive: [1] | [2] | [4] | [7] | [8] | [19] | [10] | [12] | [13] | [14] | [15] | [16] | [18]

CN(C)c1ccc(N=NS(=O)(=O)O)cc1
active: [2] 16.4 µM | [4] 31 µM | [6] 21 µM | [16] 12.8 µM
inactive: [1] | [5] | [7] | [8] | [9] | [10] | [11] | [12] | [13] | [14] | [15] | [18]

COc1ccc2sc(C(=O)Nc3nnn[nH]3)c(OC(C)C)c2c1
active: [1] 31.4 µM | [2] 23.6 µM | [4] 43.9 µM | [5] 24.4 µM | [6] 12.1 µM | [7] 81 µM | [9] 11.9 µM | [12] 50 µM | [14] 59.5 µM | [15] 31.1 µM
inactive: [8] | [19] | [10] | [11] | [13] | [16] | [18]

CC(C)=CCCC(C)CCO (stereo unspecified)
inactive: [1] | [2] | [4] | [5] | [6] | [7] | [8] | [9] | [19] | [10] | [12] | [13] | [14] | [15] | [16] | [18]

O=C(OC[C@H]1O[C@@H](OC(=O)c2cc(O)c(O)c(OC(=O)c3cc(O)c(O)c(O)c3)c2)[C@H](OC(=O)c2cc(O)c(O)c(OC(=O)c3cc(O)c(O)c(O)c3)c2)[C@@H](OC(=O)c2cc(O)c(O)c(OC(=O)c3cc(O)c(O)c(O)c3)c2)[C@@H]1OC(=O)c1cc(O)c(O)c(OC(=O)c2cc(O)c(O)c(O)c2)c1)c1cc(O)c(O)c(OC(=O)c2cc(O)c(O)c(O)c2)c1
inactive: [2] | [4] | [9] | [19] | [11] | [12] | [13]
active: [1] 3.26 µM | [5] 9.66 µM | [6] 7.96 µM | [7] 15.2 µM | [8] 8.88 µM | [10] 3.31 µM | [14] 8.86 µM | [15] 15.2 µM | [16] 6.96 µM | [17] 28.4 µM | [18] 7.63 µM

CC(C)=CCCC(C)=CC=O
inactive: [2] | [3] | [4] | [5] | [6] | [7] | [8] | [9] | [19] | [10] | [12] | [13] | [14] | [15] | [16] | [18]
